Results reported in PubChem BioAssay (EPA / NIEHS).
The source made the active and inactive calls. Rule for the calls: active = hit-call score of the fitted dose curve at least 0.9, where 1 is the maximum; inactive = score below 0.9.

Experiment: UKN5_HCS_SBAD2_cell_viability: Viability Assessment in the University of Konstanz (UKN) Leist Lab Neurite Outgrowth Assay in human iPSC-derived immature Dorsal Root Ganglia Neurons (UKN5) (AID 2284056)
Description: UKN5_HCS_SBAD2 is a cell-based, multiplexed-readout assay screening for neurite outgrowth and cell viability that uses SBAD2 (peripheral neurons differentiated from iPSC), a human peripheral nervous system cell line, with measurements taken at […] after chemical dosing in a microplate: 96-well plate. UKN5, also referred to as PeriTox, is an assay that uses human iPSC line SBAD2 as a model of peripheral neurons. Following 24 hr chemical exposures in multi-well plates, neurite area is evaluated as a marker of neurite outgrowth using high-content imaging of cells stained with calcein-AM. Cell viability is assessed using stain Hoechst H-33342.UKN5_HCS_SBAD2_cell_viability is an assay component measured from the UKN5_HCS_SBAD2 assay. It is designed to make measurements of enzyme activity, a form of viability reporter, as detected with Fluorescence intensity signals by HCS Fluorescent Imaging.The assay endpoint UKN5_HCS_SBAD2_cell_viability was analyzed with bidirectional fitting relative to DMSO as the negative control and baseline of activity. Using a type of viability reporter, gain or loss-of-signal activity can be used to understand viability effects. To generalize the intended target to other relatable targets, this assay endpoint is annotated to the cell cycle intended target family, where the subfamily is viability.
The previously differentiated immature peripheral neurons are thawed and seeded on Matrigel coated plates (1:40 diluted) in 75 ul medium composed of 75% N2-S medium and 25% KSR medium, supplemented with CHIR99021 (1.5 uM), SU5402 (5 uM) and DAPT (gamma-Secretase inhibitor IX, 5 uM) at a density of 100.000 cells/cm2. One hour after seeding, treatment compounds are added to the cells in 25 ul of similar to culture medium in which cells were seeded. 23 h after toxicant application, cells are live-stained with H-33342 and calcein-AM and incubated for 60 min. After 24 h of treatment (including staining), the cells are imaged using a high-content microscope (Cellomics VTI Array Scan).
With `O=C1N[C@@H]2C(=C[C@H](O)[C@@H](O)[C@H]2O)c2cc3c(c(O)c21)OCO3` the AC50 was 0.0303 µM (active). In the case of `[CH3][Sn]([CH3])([CH3])[Cl]`, the AC50 is reported as 18.8 µM (active). For `CN1CC=C(c2ccccc2)CC1`, the outcome was “inactive”. In the case of `COC(=O)[C@H]1[C@@H](OC(=O)c2ccccc2)C[C@@H]2CC[C@H]1N2C`, the outcome is reported as “inactive”. In the case of `C[n+]1ccc(-c2ccccc2)cc1`, the outcome is reported as “inactive”. With `C[n+]1ccc(-c2cc[n+](C)cc2)cc1` the outcome was “inactive”. With `Brc1ccc(Oc2cc(Br)c(Br)cc2Br)c(Br)c1` the outcome was “inactive”. In the case of `CP(=O)(O)CCC(N)C(=O)O` (centres undefined), the outcome is reported as “inactive”. With `CNC(C)Cc1ccc2c(c1)OCO2` (centres undefined) the outcome was “inactive”. With `CC(=O)Oc1ccc2c3c1O[C@H]1[C@@H](OC(C)=O)C=C[C@H]4[C@@H](C2)N(C)CC[C@@]341` the outcome was “inactive”. For `Clc1cc(Cl)c(-c2cc(Cl)c(Cl)c(Cl)c2Cl)cc1Cl`, the outcome was “inactive”. For `CN[C@@H](C)Cc1ccccc1`, the outcome was “inactive”. In the case of `[O-][Cl+3]([O-])([O-])O`, the outcome is reported as “inactive”. For `Brc1ccc(Oc2ccc(Br)cc2Br)c(Br)c1`, the outcome was “inactive”. With `[Cd+2].[Cl-].[Cl-]` the AC50 was 50 µM (active). For `CC(C)CC(C)c1sccc1NC(=O)c1cn(C)nc1C(F)(F)F` (centres undefined), the outcome was “inactive”. For `CC1(C)[C@H](C(=O)O[C@H](C#N)c2cccc(Oc3ccccc3)c2)[C@@H]1C=C(Br)Br`, the AC50 was 115 µM (active). For `CN1CC[C@]23c4c5ccc(O)c4O[C@H]2[C@@H](O)C=C[C@H]3[C@H]1C5`, the outcome was “inactive”. In the case of `CC(=O)[O-].CC(=O)[O-].O.O.O.[Pb+2]`, the AC50 is reported as 17.7 µM (active). In the case of `CC1(C)C(C=C(Cl)Cl)[C@H]1C(=O)O[C@H](C#N)c1cccc(Oc2ccccc2)c1` (some centres undefined), the outcome is reported as “inactive”. For `[CH3][Hg][Cl]`, the AC50 was 3.17 µM (active). For `CNC1(c2ccccc2Cl)CCCCC1=O` (centres undefined), the outcome was “inactive”. For `O=[As](O)(O)O`, the AC50 was 4.31 µM (active). With `C/C(=C/C=C/[C@@H](C)C(=O)O)[C@H]1CN[C@H](C(=O)O)[C@H]1CC(=O)O` the outcome was “inactive”.
